FAS-TE inh = inhibitors of human fatty acid synthase thioesterase domain; P49327; recombinant FAS-TE, OMFH fluorogenic substrate, fluorescence endpoint; inhibition, % at 15 µM; actives 0.67% (n = 360,000); AID 602261;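 active means compounds whose normalised, plate-corrected inhibition of enzyme fluorescence in the single-dose primary screen is 50% or more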;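 further: 0% = DMSO with enzyme and 100% = substrate without enzyme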
rCAG RNA binder = molecules binding r(CAG) RNA repeats | r(CAG) RNA repeat, TO-PRO-1 dye displacement fluorescence | inhibition, % at 3 µM | actives 1.3% (n = 370,000) | AID 651821;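 active means inhibition above the plate cutoff, the mean of all test compounds on that plate plus 3 SD, cut at about 35% in these data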;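 further: 0% = DMSO alone and 100% = 100 µM mitoxantrone as full dye displacement; higher means more dye released from RNA so lower well fluorescence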
NR3A LBD binder = modulates the human NR3A ligand-binding domain | NR3A LBD differential scanning fluorimetry, Tm shift; 0% = protein alone, 100% = glycine-bound protein | actives 2.5% (n = 340,000) | Tm shift relative to glycine control, % at 25 µM;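 active means melting temperature shift of at least 10% of the positive control shift, at one fixed dose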
NadD inh = blocks S. aureus nicotinate mononucleotide adenylyltransferase | actives 0.78% (n = 360,000) | inhibition, % at 20 µM | purified NadD enzyme, colorimetric absorbance read-out | AID 602399; in the data active means inhibition above about 26%
* = called active by the depositor; x = not tested or not shown. Compounds with a hit are over-represented: about 4.3% of the library has one in this group of screens.

SMILES	FAS-TE inh	rCAG RNA binder	NR3A LBD binder	NadD inh
O=C(Nc1cccc(C(F)(F)F)c1)c1ccc2nc(-c3ccco3)c(-c3ccco3)nc2c1	3	15	-4	65*
CCCCCCCCN1C(=O)[C@@H](CC(=O)NCCCN2CCCC2=O)C[C@@]2(C(=O)OC)C1=C[C@H](C1CCCC1)O[C@@H]2C	x	4	x	x
O=C(Nc1ccc(Br)cc1)Nc1ccccc1Cl	7	5	21*	-5
O=C(CCCN1C(=O)/C(=C\c2ccccc2)SC1=S)Nc1ccc(C(=O)O)cc1	0	3	1	9
CC1NC(=O)c2cc3ccccc3cc2-n2c1nc1cc(Cl)ccc1c2=O (centres undefined)	-7	8	x	12
CCN(CCCNC(=O)c1c(C)cc(=O)oc1C)c1ccccc1	17	-4	-1	-4
COc1ccc(-n2c(SCC(=O)Nc3cccc4ccccc34)nnc2-c2ccco2)cc1	x	6	x	x
O=[N+]([O-])c1ccc(-c2nc(NCc3cccnc3)c3ccccc3n2)cc1	17	5	37*	3
CC(C)CC1NC(=O)N(CC(=O)Nc2cccc(Br)c2)C1=O (centres undefined)	4	0	3	-6
CCOC(=O)[C@@]12CN(C(=O)OC(C)(C)C)CC=C1N(Cc1ccc(OC)cc1)C(=O)[C@H]2CC(=O)N1CCOCC1	x	3	x	x
O=C(N[C@H](Cc1ccccc1)C(=O)NCCN1CCOCC1)[C@H]1O[C@@H](n2ccc(=O)[nH]c2=O)[C@H](O)[C@@H]1O	x	2	x	x
Cc1cc(SCc2ccc(Cl)c(Cl)c2)nc(=O)[nH]1	-4	0	0	1
NC(=S)N/N=C/c1c[nH]c2ccccc12	-6	7	-5	-4
CC(C)(C)C1CCc2onc(C(=O)Nc3cccnc3)c2C1 (centres undefined)	7	-4	-3	0
Cc1cc(NC(=O)Nc2cccc(C(F)(F)F)c2)no1	3	6	589*	-3
CC(C)[C@@H](C(=O)NC1CCN(Cc2ccccc2)CC1)N1C(=O)N2CCc3c([nH]c4ccccc34)[C@@]2(C)C1=O	10	-2	37*	1
CC(=O)c1cn(CC(=O)NCc2ccc3c(c2)OCO3)c2ccccc12	16	7	-3	-3
C#CCN1CC(N(C)CCOC(=O)c2ccc(C(C)(C)C)cc2)CS1(=O)=O (centres undefined)	x	0	x	x
Oc1ccc(-c2nc3ccccc3s2)cc1	1	2	15*	-6
COC(=O)[C@]12C[C@H](CC(=O)NCc3cccc4ccccc34)C(=O)N(Cc3ccc4c(c3)OCO4)C1=C[C@H](COCc1ccccc1)O[C@@H]2C	x	12	x	x
COc1ccc(S[C@]2(C(=O)N3CCCC3)CC(=O)N(P(=O)(OC)OC)[C@@H]2c2ccc(OC)cc2)cc1	x	2	x	x
CC(NS(=O)(=O)c1ccc(OCC(=O)Nc2cccc([N+](=O)[O-])c2)cc1)c1ccccc1 (centres undefined)	18	6	19*	-4
COc1ccc(N2CCN(C(CNC(=O)C(=O)NCC3CCCO3)c3ccco3)CC2)cc1 (centres undefined)	-4	-7	10*	-7
CCC[C@@H](/C=C/C(=O)OC(C)(C)C)Sc1ccc(OC)cc1	x	-1	x	x
Cc1nnc(SCC(=O)Nc2ccc(-c3nc4ccccc4s3)cc2)s1	-3	2	30*	-3
SMILES	FAS-TE inh	rCAG RNA binder	NR3A LBD binder	NadD inh
CCOC(=O)CC[C@@H]1CC[C@]2(CCCN(C(=O)C(C)(C)C)C2)O1	x	-1	x	x
Oc1ccc(-c2nc3ccccc3s2)c(O)c1	8	12	39*	-2
NC1=[N+](Cc2ccccc2)C(Cc2ccccc2)C2C(=C3CCCCC3n3c(=O)n(-c4ccccc4)c(=O)n32)N1 (centres undefined)	x	18	x	x
CCC(CC)C(=O)Nc1cccc(C(=O)Nc2ccc(S(=O)(=O)Nc3ccc(C)cc3)cc2)c1	18	22	19*	24
COC(=O)[C@@]12CCCCC3=C1N(CCC3)C(=O)[C@H]2CC(=O)N1CCOCC1	x	0	x	x
CC(C)CN1C(=O)[C@]2(CC(=O)N(C)C2c2ccccc2)c2cc(-n3cc(CCCC#N)nn3)ccc21 (some centres undefined)	x	0	x	x
COc1ccc(OC)c(NC(=O)CSc2nnc(C3CCCCC3)n2N)c1	-4	1	14*	-2
O=C(CN(Cc1ccccc1)S(=O)(=O)c1ccccc1)N/N=C/c1ccc2c(c1)OCO2	24	1	-11	3
O=C(Nc1ccc(N2CCOCC2)c(Cl)c1)c1cccc(F)c1	2	0	12*	1
CC(=O)Nc1ccc(S(=O)(=O)Nc2nc3ccc([N+](=O)[O-])cc3s2)cc1	11	18	16*	-2
CC(C)CNC(=O)OCc1cn(Cc2ccc(Cl)cc2)nn1	x	0	x	x
O=C(NC1CCCCN(Cc2cccc(Cl)c2)C1=O)c1cccs1 (centres undefined)	x	2	x	x
CCCCNC(=O)C[C@H]1C[C@@]2(C(=O)OCC)CCCC3=C2N(CCC3)C1=O	x	-3	x	x
COc1cccc(NS(=O)(=O)c2ccc3c(c2)CCCN3C(C)=O)c1	-8	-4	0	-1
Cc1cccc(C2C3=C(Nc4[nH]n(-c5ccccc5)c(=O)c42)c2ccccc2C3=O)c1 (centres undefined)	9	68*	2	8
C/C(=N\Nc1ccc(C(=O)c2c(C)cc3ccccn23)cc1[N+](=O)[O-])c1ccc(O)cc1	11	4	6	36*
C[C@H]1[C@@H]2C[C@@]3(O[C@H](c4ccc(C(F)(F)F)cc4)N=C3C[C@@H]1c1ccccc1)N(Cc1ccncc1)C2=O	x	1	x	x
COc1ccccc1Oc1coc2cc(OC(=O)N3CCOCC3)ccc2c1=O	-6	-1	0	-5
COCCNC(=S)N(CCc1c(C)[nH]c2ccc(F)cc12)Cc1cccnc1	-2	1	13*	-13
O=[N+]([O-])c1ccccc1C=NNc1ccccc1	24	2	-24	-1
COc1ccc(NC(=S)NC(NC(=O)c2cccc(Cl)c2)C(Cl)(Cl)Cl)c([N+](=O)[O-])c1 (centres undefined)	23	24	13*	9
Nc1ncnc2c1ncn2[C@@H]1O[C@H](CNCc2cccc(C#Cc3ccccc3)c2)[C@@H](O)[C@H]1O	-3	12	13*	2
Cc1ccc(S(=O)(=O)c2c(N)n(Cc3ccco3)c3nc4ccccc4nc23)cc1C	9	17	7	47*
CSc1cccc(NC(=O)Nc2ccc(Cl)cc2)c1	0	6	29*	-5
CC(C)(C)OC(=O)N1CCOCCOCCN(C(=O)OC(C)(C)C)CCOCCOCC1	0	-3	705*	2
Clc1cccc(N/N=C(\Cc2nc3ccccc3[nH]2)c2ccccc2)c1	29	16	31*	8
O=C(Nc1ccc2[nH]c(=S)sc2c1)c1ccccc1	1	10	21*	-3
COc1ccc(CCNC(=O)c2cc(-c3cc(Cl)ccc3O)n[nH]2)cc1OC	5	8	10*	-9
O=C(CCCN1C(=O)/C(=C\c2cccs2)SC1=S)Nc1cccc(C(=O)O)c1	3	3	-10	13
